Reference: PubChem BioAssay AID1981 (Southern Research Specialized Biocontainment Screening …, 2009)
Screen size: about 2,200 compounds; about 480 (22%) were called active. These entries were drawn from the full list. Entries with a potency or affinity are not part of this list. A number with no mark means an inactive call. How the calls were made is not given here.

Experiment: S. Typhimurium GFP fluorescence modified counterscreen for PhoP regulon inhibitor project dose response (AID 1981);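 further: 0% = induced DMSO wells and 100% = uninduced wells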
Settings: 4 h; series mostly up to 150 µM; inhibition: at the top concentration

Row | SMILES | inhibition
1 | CCOc1cc(S(=O)(=O)N2CCN(CC)CC2)ccc1Cl | -9.5%
2 | CC(C)Cn1cnc2sc3c(c2c1=N)CCCC3 | -13%
3 | CCn1c(C)cc(=S)c2ccccc21 | -32%
4 | CC(C)(C)C1CCC2(CC1)Nc1cccc3cccc(c13)N2 | 36.6%
5 | Cc1ccc(C(=O)CSc2ncnc3sc4c(c23)CCCC4)cc1 | -11.5%
6 | c1ccc(Cn2nnc3c(NCc4ccc5c(c4)OCO5)nc(C4CC4)nc32)cc1 | -2.72%
7 | CCC(CC)C(=O)N1c2ccc(F)cc2CCC1C (stereo not given) | 0.41%
8 | Cc1nc(N2CCN(Cc3ccccc3)CC2)nc2c1C(=O)CC(C)C2 (stereo not given) | 5.44%
9 | Cc1cc(/C=N/NC(N)=S)c(C)n1-c1ccc(Cl)c(Cl)c1 | -26.8%
10 | Cn1cccc1CC(=O)N/N=C/C(Cl)=C/c1ccccc1 | 15.1%
11 | c1ccc2c(c1)Sc1ccccc1N2CC1CN2CCC1CC2 (stereo not given) | 18.1%
12 | CSc1ccc2c(c1)C(N1CCN(C)CC1)Cc1ccccc1S2 (stereo not given) | 20.5%
13 | O=C(CSc1nc2ccccc2o1)Nc1ccc(N2CCOCC2)cc1 | -19.7%
14 | O=C1CC(c2ccccc2)n2nc(NC(=O)c3ccccc3)nc2N1 (stereo not given) | -4.4%
15 | CCN(c1ccc(OCC(=O)OCC(=O)Nc2ccc(F)c(F)c2F)cc1)S(=O)(=O)c1ccccc1 | 11.7%
16 | O=C(Cc1n[nH]c(=O)c2ccccc12)OCC(=O)c1ccc2c(c1)OCCO2 | 6.84%
17 | CC1CCN(C(c2cc3cc4c(cc3[nH]c2=O)OCO4)c2nnnn2CC2CCCO2)CC1 (stereo not given) | -12.8%
18 | COc1ccc(N(CC(=O)Nc2ccccc2SC)S(C)(=O)=O)cc1OC | -0.04%
19 | Nc1cc(N)nc(SCc2cc(=O)oc3cc4c(cc23)CCC4)n1 | 0.78%
20 | Nc1nnc(Sc2ccc(Cl)cc2[N+](=O)[O-])s1 | 0.13%
21 | CCN(CC)S(=O)(=O)c1ccc2[nH]cc(C(=O)NCCc3ccccc3)c(=O)c2c1 | 3.6%
22 | O=C(CSc1nccc(=O)[nH]1)N1c2ccccc2CCc2ccccc21 | -5.17%
23 | O=C(CSc1nc(Nc2ccccc2)nc(N2CCOCC2)n1)Nc1ccc([N+](=O)[O-])cc1 | 2.48%

Row | SMILES | inhibition
24 | Cc1cc(=O)oc(C)c1C(=O)NCc1cccnc1 | 2.68%
25 | O=C(NNc1nc(-c2ccccc2)cs1)c1ccco1 | -17.3%
26 | COc1ccc(Cl)cc1Nc1nc(-c2sc(NC(=O)c3ccco3)nc2C)cs1 | 17.1%
27 | Cc1cc(C)cc(OC(=O)CS(=O)c2ccc(C(F)(F)F)cc2[N+](=O)[O-])c1 (stereo not given) | -13.2%
28 | c1ccc2c(c1)[nH]c1c(N3CCCC3)ncnc12 | 17.7%
29 | O=C(CCCNS(=O)(=O)c1ccccc1)NCc1ccco1 | -7.4%
30 | O=Cc1cccn1Cc1ccccc1[N+](=O)[O-] | 1.61%
31 | CCN1CCN(c2oc(COc3ccc(Cl)cc3)nc2C#N)CC1 | -4.31%
32 | CCOC(=O)c1cnc2ccc(OCC)cc2c1N1CCN(c2ccccc2)CC1 | -3.31%
33 | COc1ccc2cc(C#N)c(NC(C)C)nc2c1 | -0.85%
34 | COc1cc(C2NC(=O)NC(c3ccccc3)=C2C(C)=O)ccc1OCC(=O)O (stereo not given) | -5.88%
35 | CC1CCCC(C)N1/N=C/c1c[nH]c2ccc(Br)cc12 (stereo not given) | 11%
36 | COc1cccc(N=Cc2c[nH][nH]c2=O)c1 | -0.27%
37 | O=C(OCc1ccccc1)Oc1cncc(C(=O)O)c1 | 11.2%
38 | COC(=O)c1ccc(C(=O)OC)c(NC(=O)COc2ccccc2OC)c1 | -0.88%
39 | CC(=O)Nc1nc2nc(-c3ccccc3)cc(-c3ccccc3)n2n1 | -10.5%
40 | CCOC(=O)C(/C=C(\C#N)C(=O)OCC)=C(/N)N1CCN(c2c(C)cccc2C)CC1 | -22.8%
41 | O=C(CCN1CCc2ccccc2C(c2ccccc2)C1)c1ccc2c(c1)OCCO2 (stereo not given) | 30.5%
42 | CCCC(=O)c1c[nH]c(C(=O)NCCCN2CCOCC2)c1 | -18.2%
43 | O=C(c1ccc(CSc2nc3ccncc3[nH]2)cc1)N1CCN(c2cccc(Cl)c2)CC1 | -35.5%
44 | O=S(=O)(c1ccc(F)c2ccccc12)N1CCCCC1 | -5.03%
45 | COc1ccc(-c2[nH]ncc2/C=C(\C#N)C(=O)NC2CC2)cc1 | -18.2%
46 | COC(=O)C1=C(C)N(C)C(=O)/C1=C\c1ccco1 | -11.7%

Row | SMILES | inhibition
47 | COC(=O)c1ccc(NC(=S)NCCc2cccc(C)c2)cc1 | -3.52%
48 | COc1ccc(S(=O)(=O)n2nc(OC(=O)c3ccccc3Br)cc2N)cc1 | 3.07%
49 | CN(C(=O)C1CCOC1)c1nnc(-c2ccccn2)s1 (stereo not given) | -18.9%
50 | O=C1NC(c2ccc3c(c2)OCO3)Oc2ccccc21 (stereo not given) | -11.6%
51 | CCn1nnc(-c2ccccc2NS(=O)(=O)c2ccc(S(=O)(=O)N3CCCCCC3)cc2)n1 | -13.5%
52 | CC(C)CCNC(=S)Nc1ccc([N+](=O)[O-])cc1 | 17.3%
53 | Cc1cc(C(=O)N/N=C/c2ccc[nH]2)no1 | -6.52%
54 | O=C(NC1CCN(C(=O)N2c3ccccc3Sc3ccccc32)CC1)c1ccco1 | -18.3%
55 | Cc1cc(CNC(=O)Nc2ccc3c(c2)OCO3)nn1C | -1.45%
56 | O=C(COc1ccc2ccccc2c1)N1CCN(CC2CC3C=CC2C3)CC1 (stereo not given) | -22.7%
57 | COCC(=O)N(Cc1ccco1)c1nnc(C2CCOC2)s1 (stereo not given) | -13.3%
58 | CCCc1nn(C)c2c1C(c1cccnc1)C(C#N)=C(N)O2 (stereo not given) | 10.6%
59 | CCOC(=O)C1(S(=O)(=O)c2ccccc2)CCN(Cc2ccc(Cl)cc2)CC1 | 6.33%
60 | O=C(CN1C(=O)c2ccccc2C1=O)N1CCN(c2ccccn2)CC1 | -16.9%
61 | Cc1ccc(/C=C/c2nnc(-c3ccc(C)cc3)o2)cc1 | -10.9%
62 | CC(=O)n1cc(/C=N/NC(=O)c2sc(C)nc2C)c2ccccc21 | 12.1%
63 | COc1ccc(OCCn2cc(/C=N/NC(=O)c3ccncc3)c3ccccc32)cc1 | -13.5%
64 | COc1ccc2ccccc2c1/C=N/NC(=O)c1sc(N)c(C#N)c1C | 8.92%
65 | COc1ccc(C2CC(c3ccccc3)=NN2c2ccc(/C=N/NC(=O)c3ccncc3)cc2)cc1 (stereo not given) | -10.1%
66 | COc1ccc2c(c1)CC1(CN2C)C(=O)NC(=O)N(c2ccc(F)cc2)C1=O (stereo not given) | 1.85%
67 | O=C1Nc2ccc(F)cc2C12SCCS2 | 2.27%
68 | Cc1cc2ncn(CC(O)COc3cccc(C(=O)O)c3)c2cc1C (stereo not given) | -1.34%
69 | COc1cc([N+](=O)[O-])ccc1NC(=O)CN(C)C | 7.69%

Row | SMILES | inhibition
70 | COc1cc([N+](=O)[O-])cc(/C=N/NC(=O)c2cccnc2)c1O | 27.7%
71 | C#CC(C)(CC)NC(=O)c1cc(OC)c(OC)c(OC)c1 (stereo not given) | -16.3%
72 | CC(C)(C)c1cc2cccnc2n1Cc1cccc(Cl)c1 | 10.3%
73 | COc1ccc(Cl)cc1C(=O)Nc1ccc(NC(=O)c2ccco2)cc1 | 2.6%
74 | O=C(O)CCc1nn2c3ccccc3n(CC(=O)c3ccccc3)c2nc1=O | -7.66%
75 | Nc1ncncc1-c1ccc(Cl)cc1 | 23.2%
76 | Nc1c(-c2ccccc2)cnn1-c1cccc([N+](=O)[O-])c1 | 6.43%
77 | CCOC(=O)C1CCCN(C(=O)Cc2ccc(Cl)cc2)C1 (stereo not given) | -1.97%
78 | CC1=CC(C)C2(CO)COC(c3ccccc3O)C1C2C (stereo not given) | -11.4%
79 | CNc1nc(-c2ccccn2)nnc1-c1ccccc1 | 5.61%
80 | Nc1nc(Nc2ccc(Cl)cc2)n[nH]1 | 1.77%
81 | Cc1ccc2c(CN3CCC(C)CC3)cc(=O)oc2c1 | 14.3%
82 | Cc1[nH]c2ccccc2c1C1=NNC(=Nc2ccc(F)cc2)SC1 | 4.54%
83 | CCN1/C(=C/C(C)=C/c2sc3ccccc3[n+]2CC)Sc2ccccc21 | -25.4%
84 | COc1ccc(C(=O)COc2nc(C)cc(C)c2C#N)cc1 | -2.08%
85 | Cc1cc(-c2csc(NC(=O)c3ccc(S(=O)(=O)N(C)C)cc3)n2)c(C)n1-c1ccccc1 | 37.3%
86 | CC1(C)CC(=O)c2c(nc3ccccc3c2N)C1 | 15.4%
87 | Cc1nn(-c2ccc(Cl)cc2)c2[nH]c(=O)c(CNCc3ccc4c(c3)OCO4)cc12 | -13.3%
88 | CC(O)c1ccc(OCCN(C)c2ccccn2)cc1 (stereo not given) | -4.92%
89 | Cc1cc(C)n(-c2ccc(C(=O)Nc3nc4ccccc4s3)cc2)n1 | 22.7%
90 | CC(=O)c1c(N2CCN(C(=O)C3CCCO3)CC2)nc(=S)n(-c2ccccc2)c1C (stereo not given) | -7.59%
91 | O=S(=O)(Cc1ccccc1Cl)N1CCN(Cc2ccc3c(c2)OCO3)CC1 | -16.8%
92 | Cc1ccc(-n2c(C)cc(C3=NNC(=NC4CC4)SC3)c2C)cc1C | -3.95%

Row | SMILES | inhibition
93 | Cc1nc2ccccc2c(=O)n1/N=C/c1ccc(N(C)C)cc1 | -8.07%
94 | c1ccc(Cc2nnc(-c3ccccc3)o2)cc1 | -14.2%
95 | NCCCCCc1nnc(SCc2ccc(Cl)c(Cl)c2)o1 | 2.34%
96 | O=C(c1ccc(-c2ccccc2)cc1)c1ccccc1C(=O)N1CCOCC1 | -16.8%
97 | COc1ccc(N2CCN(C(=O)C3CCCO3)CC2)cc1 (stereo not given) | 0.62%
98 | O=C(c1ccc(Cl)cc1Cl)C1(n2cncn2)Oc2ccccc2C1O (stereo not given) | -5%
99 | Cc1cccc(-n2ncc3c(NCc4ccc5c(c4)OCO5)ncnc32)c1 | -7.68%
100 | O=C1C2C3c4ccccc4C(c4ccccc43)C2C(=O)N1c1cccc2cccnc12 (stereo not given) | -8.36%
101 | Brc1ccc2cccnc2c1 | -12.2%
102 | Cc1ccc(C=Nc2ccccc2C(N)=O)cc1 | 17.5%
103 | CCOc1c(Br)cc(CNCc2cccs2)cc1OC | -0.6%
104 | Clc1ccc(Cn2ncc3c(NCc4ccco4)ncnc32)c(Cl)c1 | 5.71%
105 | Cc1ccc(NC(=O)CCCSc2nc3ccccc3[nH]2)cc1 | 28.1%
106 | O=C(Nc1cccnc1)c1cc(F)cc(F)c1 | -0.92%
107 | Cc1cc(C)c2nc(NNC(=O)c3ccc(S(=O)(=O)N4CCCCC4)cc3)sc2c1 | 17.3%
108 | COC(=O)c1sccc1NC(=O)C1C2C=CC(O2)C1C(=O)O (stereo not given) | -1.72%
109 | Nc1ccc(C(=O)OCc2nc3ccccc3[nH]2)cc1 | -1.26%
110 | CCN1CCN(C(=O)c2ccc(COc3ccc(Cl)cc3)o2)CC1 | 10.1%
111 | CCOc1ccc(/C=N/O)cc1 | -0.89%
112 | CCOc1ccc(CCNC(=O)c2cc3sc(Cl)cc3n2C)cc1OCC | -3.59%
113 | O=C(O)Cc1sc(Nc2ccc(Cl)cc2)nc1-c1cccs1 | -2.18%
114 | S=C(c1ccc2c(c1)OCO2)N1CCCC1 | -6.34%
115 | Cc1ccc(-c2n[nH]c(=S)n2/N=C/c2cc3c(cc2[N+](=O)[O-])OCO3)cc1 | -15.8%
